# Test results from PubChem BioAssay.
# A number with no mark means an inactive call. For some of these results: Results with a measured potency or affinity are listed apart. Calls of active or inactive are those of the source. Unless noted, no rule for the calls is given here.
# How the values were obtained:
# [1] = antimalarial activity against Dd2 strain (AID 2302;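 active = growth inhibition above 50% at the single 2 µM test dose, taken to imply half-maximal potency below 2 µM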;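 also: 0% = DMSO untreated growth and 100% = chloroquine plus artemisinin killed control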); conditions: P. falciparum Dd2 in RBCs, LDH growth readout, 72 h; at 2 µM; stronger effect = higher value
# [2] = HepG2 cytotoxicity, primary screen, cytotoxicity control for P. falciparum antimalarial project, cell-based, ATP luminescence (AID 2303;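 active = inhibition above 50%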;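 also: 0% = DMSO wells and 100% = digitonin-killed cells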); conditions: HepG2 viability, 24-48 h, at 10 µM, stronger effect = higher value
# [3] = target: L-lactate dehydrogenase (Plasmodium falciparum (isolate CDC / Honduras)) (UniProt Q27743); experiment: PfLDH activity inhibition – cell lysate, 3D7 strain, counter-screen for P. falciparum growth inhibition project (AID 2304);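 also: 0% = vehicle and 100% = reference inhibitor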; conditions: P. falciparum 3D7 crude extract, LDH APAD/NBT absorbance; at 2 µM; stronger effect = higher value
# [4] = inhibition of 3D7 malaria parasite growth – strain 3D7 (AID 2306);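 also: 0% = DMSO wells and 100% = chloroquine plus artemisinin control wells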; conditions: P. falciparum 3D7 erythrocytic growth, LDH absorbance, 72 h; at 2 µM; stronger effect = higher value
# [5] = target: Calcium-dependent protein kinase 1 (Plasmodium falciparum (isolate 3D7)) (UniProt P62344); experiment: PfCDPK1 kinase inhibitors, biochemical, TCAMS library (AID 1159585; cut-off not given, nearly all actives have IC50 up to about 0.98 µM;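 also: inhibitors leave more ATP so luminescence rises with inhibition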); conditions: recombinant PfCDPK1, Kinase-Glo ATP depletion luminescence
# [6] = target: Plasmodium falciparum protein kinase 6 (PK6, PF3D7_1337100) (UniProt Q8IDW1); experiment: PfPK6 kinase inhibitors, biochemical, TCAMS library (AID 1159586); conditions: recombinant PfPK6, Kinase-Glo ATP depletion luminescence
# [7] = target: Protein kinase 7 (PK7), Plasmodium falciparum 3D7 (PF3D7_0213400) (UniProt Q7YTF7); experiment: inhibition of Plasmodium PK7 catalytic activity – biochemical, TCAMS antimalarial set, Kinase-Glo luminescence (AID 1159587); conditions: recombinant PfPK7, Kinase-Glo ATP depletion luminescence
# [8] = target: Calcium-dependent protein kinase 4 (Plasmodium falciparum (isolate 3D7)) (UniProt Q8IBS5); experiment: PfCDPK4 kinase inhibitors, biochemical, TCAMS library (AID 1159588; cut-off not given, nearly all actives have IC50 up to about 0.91 µM); conditions: recombinant PfCDPK4, Kinase-Glo ATP depletion luminescence
# Chain of Calcium-dependent protein kinase 4 (Plasmodium falciparum (isolate 3D7)) (Q8IBS5 whole entry, looked up): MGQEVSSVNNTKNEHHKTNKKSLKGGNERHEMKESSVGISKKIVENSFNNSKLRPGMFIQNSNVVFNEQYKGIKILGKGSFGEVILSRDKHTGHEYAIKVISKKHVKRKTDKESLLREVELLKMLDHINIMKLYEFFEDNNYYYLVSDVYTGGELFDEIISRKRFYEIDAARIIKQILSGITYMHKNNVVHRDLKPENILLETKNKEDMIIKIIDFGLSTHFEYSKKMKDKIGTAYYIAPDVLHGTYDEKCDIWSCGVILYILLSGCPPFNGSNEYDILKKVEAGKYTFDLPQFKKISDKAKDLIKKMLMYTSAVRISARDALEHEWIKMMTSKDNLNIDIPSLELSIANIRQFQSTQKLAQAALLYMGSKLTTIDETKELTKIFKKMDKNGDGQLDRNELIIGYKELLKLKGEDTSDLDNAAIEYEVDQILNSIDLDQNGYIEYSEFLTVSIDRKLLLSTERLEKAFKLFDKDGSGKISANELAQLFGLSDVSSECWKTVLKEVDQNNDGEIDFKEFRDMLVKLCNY
# Chain of L-lactate dehydrogenase (Plasmodium falciparum (isolate CDC / Honduras)) (Q27743 whole entry, looked up): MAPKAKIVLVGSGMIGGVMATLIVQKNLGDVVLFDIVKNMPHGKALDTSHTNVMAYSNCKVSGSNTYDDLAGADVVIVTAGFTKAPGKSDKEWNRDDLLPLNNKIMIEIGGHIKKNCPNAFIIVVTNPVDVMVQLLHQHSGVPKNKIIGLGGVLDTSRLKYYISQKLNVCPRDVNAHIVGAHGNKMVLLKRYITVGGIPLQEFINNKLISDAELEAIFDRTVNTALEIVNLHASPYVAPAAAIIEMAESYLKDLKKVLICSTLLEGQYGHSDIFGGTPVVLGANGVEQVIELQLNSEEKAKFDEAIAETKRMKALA
# Chain of Calcium-dependent protein kinase 1 (Plasmodium falciparum (isolate 3D7)) (P62344 whole entry, looked up): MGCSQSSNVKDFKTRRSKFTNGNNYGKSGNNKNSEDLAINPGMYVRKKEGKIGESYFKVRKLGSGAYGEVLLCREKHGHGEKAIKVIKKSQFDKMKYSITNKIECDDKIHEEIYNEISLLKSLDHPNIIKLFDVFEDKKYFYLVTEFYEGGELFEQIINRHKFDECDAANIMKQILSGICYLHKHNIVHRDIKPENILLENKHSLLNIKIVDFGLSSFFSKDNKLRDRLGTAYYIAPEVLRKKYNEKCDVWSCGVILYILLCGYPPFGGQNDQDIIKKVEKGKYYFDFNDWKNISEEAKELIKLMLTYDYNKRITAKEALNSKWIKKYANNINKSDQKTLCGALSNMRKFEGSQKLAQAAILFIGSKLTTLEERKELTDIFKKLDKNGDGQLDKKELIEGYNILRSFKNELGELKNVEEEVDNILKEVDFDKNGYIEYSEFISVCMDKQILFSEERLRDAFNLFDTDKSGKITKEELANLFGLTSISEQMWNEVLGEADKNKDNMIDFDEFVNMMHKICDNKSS
# Chain of Plasmodium falciparum protein kinase 6 (PK6, PF3D7_1337100) (Q8IDW1 1-305): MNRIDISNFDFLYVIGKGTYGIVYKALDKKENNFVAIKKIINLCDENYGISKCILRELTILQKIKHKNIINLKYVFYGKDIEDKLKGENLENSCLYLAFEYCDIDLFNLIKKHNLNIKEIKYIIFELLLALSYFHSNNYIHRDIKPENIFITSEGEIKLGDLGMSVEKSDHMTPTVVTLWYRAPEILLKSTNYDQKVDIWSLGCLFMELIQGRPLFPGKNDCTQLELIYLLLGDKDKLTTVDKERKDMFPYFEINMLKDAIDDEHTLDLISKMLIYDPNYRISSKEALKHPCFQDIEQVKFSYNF
# Chain of Protein kinase 7 (PK7), Plasmodium falciparum 3D7 (PF3D7_0213400) (Q7YTF7 1-343): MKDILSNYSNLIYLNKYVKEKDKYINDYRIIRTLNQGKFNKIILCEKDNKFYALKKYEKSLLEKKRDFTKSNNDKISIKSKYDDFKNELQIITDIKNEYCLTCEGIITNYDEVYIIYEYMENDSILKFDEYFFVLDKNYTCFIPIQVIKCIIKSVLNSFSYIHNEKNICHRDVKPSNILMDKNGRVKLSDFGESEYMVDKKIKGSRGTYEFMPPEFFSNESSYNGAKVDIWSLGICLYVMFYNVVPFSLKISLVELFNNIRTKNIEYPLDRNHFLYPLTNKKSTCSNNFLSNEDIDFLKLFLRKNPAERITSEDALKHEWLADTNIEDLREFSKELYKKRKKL
SMILES,growth inhibition [1],inhibition [2],inhibition [3] [%],growth inhibition [4],outcome [5],outcome [6],outcome [7],outcome [8]
COC(=O)c1c(C#N)c(OC)cc(O)c1CSC[C@H](Nc1nc(-c2ccc([N+](=O)[O-])cc2)cs1)C(=O)NCCN1CCCCC1,88% (active),5%,-2,85% (active),inactive,inactive,inactive,inactive
CCCCN(CCCC)Cc1cc(Nc2ccnc3cc(Cl)ccc23)ccc1O,87% (active),67% (active),-1,102% (active),inactive,inactive,inactive,inactive
Cn1nc(C(F)(F)F)c(-c2ccc(F)cc2)c1NC(=O)Nc1ccccc1,99% (active),3%,6,101% (active),inactive,inactive,inactive,inactive
CCNc1cc(C(=O)N[C@@H](Cc2ccccc2)[C@H](O)CNCc2cc(OC)cc(OC)c2)cc(N2CCCS2(=O)=O)c1,86% (active),-4%,-2,99% (active),inactive,inactive,inactive,inactive
CCCCCC(C)NC[C@@H](O)[C@H](Cc1ccccc1)NC(=O)c1cc(NCC)cc(N2CCCCS2(=O)=O)c1 (stereo not given in full),79% (active),3%,0,98% (active),inactive,inactive,inactive,inactive
COc1ccc(Br)cc1/C=C/C(=O)Nc1ccc(C2CCN(C)CC2)cc1,61% (active),11%,-3,101% (active),inactive,inactive,inactive,inactive
COc1ccc(C(=O)Nc2ccc(Cl)cc2C(=O)Nc2ccncc2)cc1,29%,7%,1,91% (active),inactive,inactive,inactive,inactive
O=c1cc(NCCCNC2CCCc3c2cc(Cl)c(Cl)c3Cl)[nH]c2ccccc12 (stereo not given),64% (active),6%,-10,100% (active),inactive,inactive,inactive,inactive
CN1CCCN(Cc2cccc(-c3cccc(NS(=O)(=O)c4cccc5cccnc45)c3)c2)CC1,74% (active),21%,-6,97% (active),inactive,inactive,inactive,inactive
CCCCN1CC[C@@H](CCC(O)c2cc(OCCC)nc3ccc(OC)cc23)[C@@H](CC)C1 (stereo not given in full),99% (active),23%,-4,100% (active),inactive,inactive,inactive,inactive
O=C(NCCc1ccccc1)N(Cc1cccc(-c2ccc(CNCCc3ccccc3)cc2)c1)C1CCN(Cc2ccccc2)CC1,91% (active),94% (active),-5,90% (active),inactive,inactive,inactive,inactive
COc1ccc2nc(N)nc(C)c2c1,1%,5%,5,90% (active),inactive,inactive,inactive,inactive
CCCC1N=C(N)N=C(N)N1c1ccc(CC)cc1 (stereo not given),4%,11%,1,94% (active),inactive,inactive,inactive,inactive
CC1(C)N=C(N)N=C(N)N1OCCCO,-1%,27%,-2,96% (active),inactive,inactive,inactive,inactive
O=C(Nc1cccc(CN2CCCN(Cc3cccc(O)c3)CC2)c1)c1cc2ccccc2s1,75% (active),15%,-4,101% (active),inactive,inactive,inactive,inactive
Cc1[nH]n(-c2cccc(Cl)c2)c(=O)c1-c1ccc(Cl)cc1,41%,0%,-8,99% (active),inactive,inactive,inactive,inactive
Cc1ccc(S(=O)(=O)n2nccc2-c2c(-c3ccc(Cl)cc3)noc2C)cc1,97% (active),-1%,-2,97% (active),inactive,inactive,inactive,inactive
Cc1cccc(C)c1CNc1cccc(-c2nc(C)c(C)[nH]2)c1,44%,58% (active),-3,99% (active),inactive,inactive,inactive,inactive
COc1ccc(C(=O)N2CCC3(CC2)C(=O)N(CC(=O)NCC2CCCCC2)CN3c2ccccc2)c(OC)c1,99% (active),6%,4,100% (active),inactive,inactive,inactive,inactive
Cc1cc(N[C@@H](Cc2ccccc2)C(=O)Nc2ccccc2)nc(NCC2CCCCC2)n1,55% (active),12%,1,98% (active),inactive,inactive,inactive,inactive
